FLuc modulator: qHTS profiling assay for firefly luciferase inhibitor/activator using purifed enzyme and Km concentrations of substrates (counterscreen for miR-21 project). Luciferin 4-monooxygenase (Photinus pyralis), P08659. purified FLuc, Km substrates, luminescence inhibition. Potency, µM (highest dose often 57.5 µM), for the others: at the top dose activity change, negative = inhibition, most hits filed as inhibitors. 6.9% of 360,000 active. AID 588342, 2011;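 further: plate controls were vehicle for no effect and reference inhibitor for full effect; nearly all actives have a fitted effect of over 55% in size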
Target sequence (P08659 whole entry, looked up): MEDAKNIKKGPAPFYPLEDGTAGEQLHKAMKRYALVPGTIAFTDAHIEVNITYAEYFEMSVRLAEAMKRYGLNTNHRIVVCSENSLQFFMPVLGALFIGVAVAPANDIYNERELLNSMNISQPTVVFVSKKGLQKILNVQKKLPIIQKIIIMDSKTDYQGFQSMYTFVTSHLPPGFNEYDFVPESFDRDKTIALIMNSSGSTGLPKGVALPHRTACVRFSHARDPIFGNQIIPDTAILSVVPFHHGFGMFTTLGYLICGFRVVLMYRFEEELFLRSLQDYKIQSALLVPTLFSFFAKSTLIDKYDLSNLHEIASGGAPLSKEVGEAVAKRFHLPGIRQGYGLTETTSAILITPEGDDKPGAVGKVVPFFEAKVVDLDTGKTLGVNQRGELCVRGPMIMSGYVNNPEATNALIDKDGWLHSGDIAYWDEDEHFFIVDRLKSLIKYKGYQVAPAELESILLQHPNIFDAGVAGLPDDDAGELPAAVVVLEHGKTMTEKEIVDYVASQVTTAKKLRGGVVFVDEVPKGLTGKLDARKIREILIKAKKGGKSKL
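Purified P. pyralis luciferase (10nM final) with 10uM D-luciferin and 10uM ATP (Km levels) in 50mM Tris acetate pH 7.5, 10mM Mg acetate, 0.01% Tween-20, 0.05% BSA; qHTS 6-point titration, ~60 µM downward; luminescence read.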
Rab9 prom act: qHTS Assay for Rab9 Promoter Activators. Huh7 Rab9 promoter-luciferase reporter, luminescence, 24 h. Potency, µM (highest dose often 9.22 µM), for the others: at the highest dose activation, negative = inhibition, most hits filed as activators. 2.8% of 320,000 active. AID 485297, 2010; further: % of control where 0% means no effect; nearly all actives have a fitted effect of over 60% in size
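Promoter activation is measured as luciferase luminescence in Huh7 cells stably transfected with a Rab9 promoter–luciferase construct, following 24 h compound exposure at 37 °C and 10 min reagent incubation at ambient temperature.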
ELG1 genotox: qHTS screen for small molecules that induce genotoxicity in human embryonic kidney (HEK293T) cells expressing luciferase-tagged ELG1; HEK293T ELG1-luciferase reporter, luminescence, 16 h; Potency, µM (doses to about 46 µM), for inactives: top-dose activity change, positive = activation, hits mostly activators; 1.3% of 330,000 active; AID 504466, 2011; further: % of control where 0% means no effect; nearly all actives have a fitted effect of over 60% in size
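Reporter readout depends on ELG1 protein level, which increases with genetic stress. After 16 hr compound exposure at 37 °C, luciferase activity was quantified using ONE-Glo.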
SMN2 splice enh: qHTS Assay for Enhancers of SMN2 Splice Variant Expression | HEK293 SMN2-luciferase splicing reporter, luminescence, 30-36 h | Potency, µM (doses to about 46.1 µM), inactives show at the top dose activity change, positive = activation, hits mostly activators | 2.8% of 210,000 active | AID 1458, 2008; further: % of control where 0% means no effect; nearly all actives have a fitted effect of over 55% in size
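HEK293 cells carry an SMN2 […]–luciferase reporter in which exon 7 inclusion puts luciferase in frame. Cells were plated 10-12 h before compound addition, then incubated 30-36 h at 37C. ONE-Glo luminescence was read; sodium butyrate at 4.5 mM final served as control.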
NPC1 promoter act: qHTS Assay for NPC1 Promoter Activators. Potency, µM (series often up to 9.22 µM), inactives show top-dose activation, hits mostly activators. Huh7 NPC1 promoter luciferase reporter, 24 h. 2.4% of 320,000 active; further: % of control where 0% means no effect; nearly all actives have a fitted effect of over 60% in size
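Compounds in DMSO were transferred onto Huh7 NPC1-luciferase reporter cells pre-incubated 2 h; after 24 h at 37 °C, Amplite reagent was dispensed and luminescence recorded 10 min later.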
The depositor's hits bear a star; ? = inconclusive; . = no result given. A selection: hits, their analogues and other compounds. The true share with any hit is near 7.4%. The call rests on the fitted dose curve; in most records, active means well fitted curve in the direction sought with a large enough effect; inconclusive means small, poorly fitted or top-dose-only effect, or another doubt; inactive means no such curve, though single readings can be large; an effect the other way counts as inactive or inconclusive. Potency means the concentration at half of the fitted maximal effect.

SMILES	FLuc modulator	Rab9 prom act	ELG1 genotox	SMN2 splice enh	NPC1 promoter act
CN(C)c1ccc(/C=N/Nc2cccc(C(=O)O)c2)cc1	0.0757µM*	10µM*	?	.	?
O=C(COc1ccc2ccccc2c1)NC1=NCCS1	4.78µM*	?	8.2%	9.0%	4.47µM*
Cc1nn2c(-c3ccc(S(=O)(=O)N4CCN(C)CC4)o3)nnc2c2ccccc12	-2.2%	-0.9%	17.4%	.	-3.4%
Cc1nnc(SCC(=O)Nc2cccnc2Cl)s1	6.8%	-1.0%	-1.3%	.	-0.4%
O=S(=O)(c1ccc(N2CCOCC2)nc1)N(Cc1ccccn1)Cc1ccccn1	-1.4%	-6.1%	-1.8%	.	-2.4%
COc1cccc(/C=C2\SC(N3CCC(C)CC3)=NC2=O)c1OC	16.9µM*	4.0%	9.1%	.	11.8%
Cc1cc(=O)[nH]c(SCC(=O)N2CCN(C(=O)c3ccco3)CC2)n1	.	.	-1.0%	.	.
O=C(NC(=S)Nc1cc([N+](=O)[O-])ccc1O)C1CC1	?	26.2%	14.0%	.	6.6%
N#Cc1ccc(NC(=O)CCc2nc3ccccc3s2)cc1	-11.1%	-3.5%	-3.5%	8.8%	-0.1%
COc1ccc(-c2ccc(SCC(=O)N3c4ccccc4CC3C)nn2)cc1OC (stereo not drawn)	4.26µM*	-2.2%	-4.4%	?	11.5%
Cc1ccc(C)c(NC(=O)CSc2nccn2-c2cccc(C)c2C)c1	-19.6%	.	.	.	.
O=C(c1cc2ccccc2oc1=O)N(Cc1ccccc1F)C1CCS(=O)(=O)C1 (stereo not drawn)	16.9µM*	?	?	.	24.2%
Cc1ccc(-n2c(C)cc(/C=C3/SC(=O)N(CC(=O)N4CCOCC4)C3=O)c2C)nc1	1.51µM*	?	?	.	?
CCC(=O)Nc1c(C(=O)Nc2cccc(OC)c2)oc2ccccc12	-17.2%	?	3.4%	14.2%	27.1%
Cc1ccccc1N1CC(C(=O)N2CCCCCC2)CC1=O (stereo not drawn)	3.3%	-0.1%	11.7%	.	-0.4%
O=C(O)/C=C/C(=O)NCCc1ccccc1	-4.1%	-1.4%	0.5%	-3.2%	-2.3%
CC(C)NC(=O)COc1ccccc1C#N	-1.2%	1.0%	8.0%	-8.5%	-8.9%
Brc1ccc(-c2nnc(Cc3ccccc3)o2)cc1	10.7µM*	?	20.6µM*	.	3.55µM*
Cc1ccc(/C=N/c2sc(Cc3ccccc3)c(C)c2C(N)=O)o1	-5.9%	2.1%	0.1%	22.2%	-0.1%
COC(=O)c1ccc(-c2nc3ccccc3o2)cc1	1.9µM*	0.631µM*	?	?	3.55µM*
CC(=O)c1ccc(OCc2cc(C(=O)N3CCC(c4ccncc4)CC3)no2)cc1	-0.1%	-16.0%	8.8%	.	-13.6%
Cc1cc(C(=O)OCC(=O)N2CCN(C(=O)c3ccco3)CC2)c(C)n1-c1ccc(F)cc1	-2.0%	-23.8%	-1.6%	-23.3%	-7.0%
O=c1c2cccc(Cl)c2nc2n1Cc1ccccc1-2	12µM*	2.82µM*	?	.	?
CCCNC(=O)CN1CCC(c2nc3ccccc3[nH]2)CC1	1.0%	-7.0%	-0.3%	.	-4.4%
COc1ccc(Cl)cc1NC(=O)CSc1nc(=O)n(Cc2ccco2)c2c1CCC2	-3.3%	.	.	.	.
COc1ccc(C(=O)/C=C/c2cc(C(=O)O)cc3c2OCOC3)c(O)c1	1.69µM*	-3.1%	16.0%	.	-1.2%
CCOC(=O)Cc1nn(CC)c(=O)c2ccccc12	-0.7%	-11.1%	2.3%	.	-0.8%
Cc1cccn2c(=O)nc(SCC(=O)NC3CCCCC3)nc12	-2.2%	1.8%	23.1%	.	-1.6%
COc1cc(/C=N/c2oc(C)c(C)c2C#N)cc(Br)c1O	15.1µM*	-2.6%	0.2%	.	-0.9%
